Experimental findings from PubChem BioAssay are described below.

Where “and” joins values, the source holds several entries; their conditions need not be identical. Identical values can stand only once. Inconclusive results are not listed. Calls of active or inactive are those of the source.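 Rule for the calls, unless noted: active = compounds whose cell count with miR-34 switched on is under 0.7 times the count with it off; inactive = the rest.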

The nature of test [1]: viability loss with induced miR-34 in A549 – imaging, A549 dox-inducible miR-34, nuclei and caspase counts, primary screen (AID 1347080). Conditions: A549 miR-34 inducible, Hoechst nuclei count, 48 h.
A short description of test [2]: chitosan synthesis blockers in C. neoformans – flow cytometry, Cibacron Brilliant Red staining (AID 1347148; call rule not given here;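 note: compound exposure lasted three days at 37 degrees C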). Conditions: Cryptococcus neoformans chitosan, stronger effect = lower value; at 10 µM unless noted.
The target of test [3] is ATP-dependent translocase ABCB1 (Homo sapiens) (UniProt P08183). Nature of the test: P-glycoprotein substrate transport blockade – cell-based (AID 377; in the data active = fluorescence slope change above about 50%). Conditions: MDR1-expressing cells, fluorescent substrate accumulation slope; stronger effect = higher value; concentration not given here.
Test [4] is described as follows: P. berghei load reduction in hepatocytes – cell-based, HepG2, luciferase luminescence, HepG2 viability, primary screen (AID 624349; in the data active = parasite load remaining mostly below about 12%, no sharp cut-off; inactive = mostly above about 10%;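 note: 100% = mean of DMSO negative control wells on the same plate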). Conditions: P. berghei liver stage in HepG2, luciferase luminescence, concentration not given here; parasite load remaining: stronger effect = lower value; viability: measured here: HepG2 viability without parasites.
The nature of test [5]: MELAS cybrid and Rieske KO viability enhancers – cell-based, MELAS cybrids, Rieske KO mouse fibroblasts, CellTiter-Glo, primary screen (AID 1508586;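 active = mean z-score across replicates of 1.96 or higher in either the MELAS or the Rieske mutant cell line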;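 note: z relative to plate mean and SD of compound and empty wells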). Conditions: low glucose. Background: In ATP-based viability assays light output follows the ATP content of the culture.
Test [6] in a line: galactose survival enhancers in mitochondrial complex I cybrids – cell-based, galactose medium, ATP luminescence, primary screen (AID 1645843;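 active = z-score of at least 1.8 in each of two replicates, scored against plate mean and spread of sample wells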;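 note: positive z means more ATP and so rescue of galactose-driven cybrid death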). Conditions: complex I mutant cybrid cells, 72 h, stronger effect = higher value.
Setting [7] is: stronger effect = lower value, cell number ratio, induced over uninduced.
Where [8] appears, read: measured here: relative caspase fold change +Dox/-Dox.
The mark [9] stands for this setting: measured here: total cells with miR-34 induction, stronger effect = lower value.
Setting [10] is: measured here: total cells without miR-34 induction.

ATP-dependent translocase ABCB1 (Homo sapiens), sequence (P08183 whole entry, looked up): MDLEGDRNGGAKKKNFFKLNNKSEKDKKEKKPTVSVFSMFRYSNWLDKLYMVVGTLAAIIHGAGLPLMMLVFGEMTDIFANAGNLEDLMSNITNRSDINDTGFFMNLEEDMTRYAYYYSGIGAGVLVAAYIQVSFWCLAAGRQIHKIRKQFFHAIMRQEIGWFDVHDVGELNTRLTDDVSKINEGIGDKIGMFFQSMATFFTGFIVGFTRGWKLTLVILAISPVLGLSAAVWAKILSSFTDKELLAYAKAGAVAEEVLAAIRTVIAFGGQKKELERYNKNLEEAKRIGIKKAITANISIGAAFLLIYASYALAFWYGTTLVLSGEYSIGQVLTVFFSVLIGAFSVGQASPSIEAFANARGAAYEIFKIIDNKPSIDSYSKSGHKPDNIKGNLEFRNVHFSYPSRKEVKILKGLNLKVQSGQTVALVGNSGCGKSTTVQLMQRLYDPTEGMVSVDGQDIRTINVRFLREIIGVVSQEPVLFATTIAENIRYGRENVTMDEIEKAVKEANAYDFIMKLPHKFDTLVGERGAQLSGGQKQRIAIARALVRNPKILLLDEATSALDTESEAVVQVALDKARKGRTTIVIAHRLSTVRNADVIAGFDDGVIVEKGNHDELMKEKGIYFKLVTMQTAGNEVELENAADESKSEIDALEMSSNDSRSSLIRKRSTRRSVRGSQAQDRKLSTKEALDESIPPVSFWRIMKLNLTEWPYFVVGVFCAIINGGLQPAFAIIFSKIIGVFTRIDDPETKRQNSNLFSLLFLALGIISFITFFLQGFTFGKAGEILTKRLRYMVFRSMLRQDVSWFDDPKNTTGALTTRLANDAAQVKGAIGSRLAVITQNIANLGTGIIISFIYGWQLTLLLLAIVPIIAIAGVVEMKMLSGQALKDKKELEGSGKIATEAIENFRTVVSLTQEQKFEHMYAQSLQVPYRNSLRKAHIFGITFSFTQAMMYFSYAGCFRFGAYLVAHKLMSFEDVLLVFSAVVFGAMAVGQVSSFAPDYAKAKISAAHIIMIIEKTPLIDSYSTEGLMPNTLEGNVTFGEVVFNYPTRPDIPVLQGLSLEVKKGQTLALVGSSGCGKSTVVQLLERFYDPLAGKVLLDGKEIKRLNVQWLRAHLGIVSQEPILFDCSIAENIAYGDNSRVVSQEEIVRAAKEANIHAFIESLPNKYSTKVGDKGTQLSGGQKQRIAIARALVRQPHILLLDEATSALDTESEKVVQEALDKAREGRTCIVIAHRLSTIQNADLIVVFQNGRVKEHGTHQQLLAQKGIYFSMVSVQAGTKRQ

For `CCCCCCCCCCCCCCCC(=O)OC[C@H](COP(=O)([O-])OCC[N+](C)(C)C)OC(=O)CCCC=O`, the values for the fold change in test [1] (setting [7]) and in test [1] (setting [8]) were 0.934 (inactive) and 2.44, respectively. Moreover, the cell count in test [1] (setting [9]) was determined as 5310; in test [1] (setting [10]), 5690.
For `CCCCC/C=C\C/C=C\C/C=C\C/C=C\CCCC(=O)NCCCC(=O)O`, in that order: 0.955 (inactive), 1.25, 5500 and 5760.
In the case of `CC(C)(O)[C@H]1O[C@H]2CC[C@@]3(C)[C@@](O)(CC[C@H]4Cc5c([nH]c6ccccc56)[C@@]43C)C2=CC1=O`, the fold change in test [1] (stronger effect = lower value) is 1.09 (inactive); in test [1] (setting [8]), 1.67. The values for the cell count in test [1] (setting [9]) and in test [1] (setting [10]) were 3780 and 3460, respectively. Besides, the fold fluorescence in test [2] is 8.47 [at 114.8 µM] (inactive).
Regarding `COc1ccc(S(=O)(=O)N(CCO)c2ccccc2CN(C)C/C=C/c2ccc(Cl)cc2)cc1`, the fold change in test [1] (setting [7]) is 1.03 (inactive); in test [1] (setting [8]), 1.21. Further, the cell count turned out to be 5240 in test [1] (setting [9]) and 5100 in test [1] (setting [10]).
On to `CCCC(=O)N[C@H]1CCOC1=O`, for which the fold change in test [1] (setting [7]) was 0.907 (inactive); in test [1] (setting [8]), 0.504. The values for the cell count in test [1] (setting [9]) and in test [1] (setting [10]) were 6040 and 6650, respectively.
Turning to `C/C1=C/C(=O)O[C@@H]2C[C@@H](CC[C@H](C)/C=C\CC1)O[C@@](O)([C@@H]1CSC(=O)N1)C2`, the fold change is 1.2 (inactive) in test [1] (stronger effect = lower value) and 0.63 in test [1] (setting [8]). Also, the cell count is 1070 in test [1] (setting [9]) and 888 in test [1] (setting [10]).
As for `CCCCC/C=C\C/C=C\C/C=C\C/C=C\CCCCOC(CO)CO`, the fold change was 0.983 (inactive) in test [1] (setting [7]) and 0.95 in test [1] (setting [8]). Besides, the cell count in test [1] (setting [9]) worked out at 5720; in test [1] (setting [10]) it was 5810.
Regarding `CO[C@@H]1C[C@@H](C[C@H]2CC[C@H](C)[C@H]([C@@H](C)C(=O)O)O2)O[C@]2(O[C@](C)([C@H]3CC[C@@](C)([C@@H]4O[C@@H]([C@H]5O[C@@](O)(CO)[C@H](C)C[C@@H]5C)C[C@@H]4C)O3)C[C@H]2C)[C@@H]1C`, the fold change was 0.993 (inactive) in test [1] (stronger effect = lower value) and 1.75 in test [1] (setting [8]). For the same compound, the cell count in test [1] (setting [9]) is 1790; in test [1] (setting [10]), 1800. In test [2], the fold fluorescence was 5.68 [at 69 µM] (inactive).
Take `Cn1c2cccc(=O)c-2nc2ccccc21`: the fold change in test [1] (setting [7]) was 1.03 (inactive); in test [1] (setting [8]), 0.698. The cell count stood at 3390 in test [1] (setting [9]) and 3310 in test [1] (setting [10]).
For `COc1cc(/C=C\c2ccc(OC)c(O)c2)cc(OC)c1`, in that order: 0.917 (inactive), 0.882, 1120 and 1220.
In the case of `CC1(O)C[C@@]23C[C@@H](O)[C@@]4(O)[C@@H](C[C@H](O)C4(C)C)[C@](C)(O)[C@@H]2CCC1[C@H]3O` (stereo partly specified), the values for the fold change in test [1] (stronger effect = lower value) and in test [1] (setting [8]) were 0.932 (inactive) and 1.15, respectively. The values for the cell count in test [1] (setting [9]) and in test [1] (setting [10]) were 6010 and 6440, respectively.
Turning to `COC[C@H]([C@@H](O)[C@@H](O)C(=O)NCC[C@@H](C)c1nc(/C=C/C[C@H]2OC3(C[C@H](O)[C@H]2C)OC([C@@H](C[C@@H](O)[C@@H](C)[C@@H](O)[C@@H](C)/C=C(C)/C(C)=C/C=C/C(C)=C\C#N)OC)[C@@H](OP(=O)(O)O)C3(C)C)co1)N(C)C` (stereo partly specified), the fold change is 0.801 (inactive) in test [1] (stronger effect = lower value) and 1.44 in test [1] (setting [8]). The figures for the cell count in test [1] (setting [9]) and in test [1] (setting [10]) were 250 and 312, respectively. Further, the fold fluorescence in test [2] is 9.76 [at 5 µM] (inactive).
On to `O=NN(O)N1CCC[C@H]1C(=O)O`, for which the results for the fold change in test [1] (setting [7]) and in test [1] (setting [8]) were 0.944 (inactive) and 1.07, respectively. Moreover, the results for the cell count in test [1] (setting [9]) and in test [1] (setting [10]) were 5740 and 6080, respectively.
On to `N[C@H]1C[C@@H]1c1ccccc1`, for which, in test [3], the fluorescence slope change is 55% (active). Moreover, the parasite load remaining in test [4] is 52% (inactive) and 79.2% (inactive). Also, the viability (usually a read-out of living cells in per cent, often relative to untreated cells) in test [4] is 46.6% and 238%. The fold change in test [1] (stronger effect = lower value) was 0.858 (inactive); in test [1] (setting [7]), 0.985 (inactive); in test [1] (setting [8]), 1.15 and 1.49. For the same compound, the cell count in test [1] (setting [9]) is 9050; in test [1] (setting [10]) it was 9180 and 10500. The z-score was 0.109 (inactive) and -0.281 (inactive) in test [5] (MELAS cybrid survival, CellTiter-Glo 48 h, stronger effect = higher value); -0.102 and -1.1 in test [5] (Rieske KO mouse fibroblast survival, CellTiter-Glo 72 h); 0.92 (inactive) in test [6].
